# According to PubChem BioAssay (EPA / NIEHS):
# Results filed as inconclusive are left out. Calls of active or inactive are those of the source. The calls were made as follows: active = hit-call score of the fitted dose curve at least 0.9, where 1 is the maximum; inconclusive = response in the unintended direction; inactive = score below 0.9.
# Read-out: sulfotransferase (SULT2A), SULT2A1 (gene 6822)
# Test: CLD_SULT2A_48hr: CellzDirect (CLD) Gene Expression Assay for sulfotransferase (SULT2A) at 48 hours (AID 2283710);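 also: hits raise SULT2A1 transcript above the 0.2% DMSO vehicle baseline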
# Method: CLD_48hr is a cell-based, multiplexed-readout assay that uses hepatocyte, a human liver primary cell, with measurements taken at 48 hours after chemical dosing in a 96-well plate.CLD_SULT2A_48hr is one of 16 assay component(s) measured or calculated from the CLD_48hr assay. It is designed to make measurements of mRNA induction, a form of inducible reporter, as detected with chemiluminescence signals by Quantitative Nuclease Protection Assay (qNPA) technology.Data from the assay component CLD_SULT2A_48hr was analyzed at the endpoint, CLD_SULT2A_48hr, in the positive analysis fitting direction relative to DMSO as the negative control and baseline of activity. Using a type of inducible reporter, gain-of-signal activity can be used to understand changes in the reporter gene as they relate to the gene SULT2A1. Furthermore, this assay endpoint can be referred to as a primary readout. To generalize the intended target to other relatable targets, this assay endpoint is annotated to the transferase intended target family, where subfamily is sulfotransferase.
# Human hepatocyte cultures were treated daily for two consecutive days with fresh dosing solutions containing appropriate concentrations of the 320 ToxCast chemicals (chemical identities were blinded to CellzDirect and other ToxCast collaborators), vehicle control (0.2% DMSO), and positive control inducers as summarized in Table 1. Due to the large number of treatment groups and chemicals examined, the ToxCast chemicals were divided into two groups (spanning two independent cultures of hepatocytes from separate donor preparations (Hu778: ToxCast plates 1 and 2; Hu776: ToxCast plates 3 and 4). Each preparation of human hepatocyte cultures was treated with respective vehicle control, medium only control, set of six positive controls/reference chemicals for the five hepatic receptor pathways, and a subset of eight of the ToxCast chemicals (indoxacarb, pyrithiobac-sodium, norflurazon, cyhalofop-butyl, methomyl, thiram, acetochlor, and propiconazole). These replicate data, coupled with internal replicates designed within the blinded ToxCast chemical library, provided additional data to evaluate interindividual differences between hepatocyte preparations and their potential impact on chemical profiles.Cell morphology and integrity were evaluated using phase-contrast microscopy as an indicator of hepatocyte cell health (Tyson & Green, 1987). Cultures for each treatment group (i.e., media, vehicle [0.2% DMSO], positive control inducers [multiple concentrations], and the ToxCast chemicals [multiple concentrations]) were observed and cell morphology was assessed relative to vehicle control cultures at each harvest time point (0, 6, 24, or 48 h). […] Images were evaluated at the conclusion of the study to assess changes in cell integrity and account for the effects of chemical exposure on uncharacteristic changes in concentration-dependent gene expression profiles. The results from these determinations of apparent cytotoxicity were annotated (yes/no) alongside the corresponding qNPA data for reference.At the conclusion of each treatment period, hepatocyte cultures (96-well) were washed with 1 volume of HBSS, lysed by addition of 25 ul ArrayPlate lysis buffer (HTG, Tucson, AZ), and 70 ul/well of Denaturation Oil, denatured by incubation at 95C for 10 min, and frozen at approximately -70C until analysis by nuclease protection assay (qNPA) (Roberts et al., 2007). For qNPA analysis, cell lysates were thawed at 50C for approximately 30 min, qNPA probes were added, and samples were incubated at 95C for 10 min to begin the detection process by denaturing the target RNA, dissociating the duplexes and secondary structure hybridization. At the conclusion of the hybridization period, S1 nuclease reagent was added to each sample to digest all nonprotected nucleotides at 50C for 60-90 min. […]
Compound,outcome,AC50
OC(c1ccc(Cl)cc1)(c1ccc(Cl)cc1)C(Cl)(Cl)Cl,inactive,
O=P(O)(O)CCCl,inactive,
COCc1cnc(C2=NC(C)(C(C)C)C(=O)N2)c(C(=O)O)c1 (stereo not given),inactive,
COP(=S)(OC)Oc1ccc([N+](=O)[O-])c(C)c1,inactive,
CC(C)(C)C(=O)C(Oc1ccc(Cl)cc1)n1cncn1 (stereo not given),inactive,
CC(C)N1C(=O)c2ccccc2NS1(=O)=O,inactive,
CCOP(=O)(OCC)Oc1nc(Cl)c(Cl)cc1Cl,inactive,
CCNC(=O)NC(=O)C(C#N)=NOC,inactive,
C=C(C)CN(CC)c1c([N+](=O)[O-])cc(C(F)(F)F)cc1[N+](=O)[O-],inactive,
Nc1cnn(-c2ccccc2)c(=O)c1Cl,inactive,
CC(C)N1C(=O)N(c2ccccc2)CSC1=NC(C)(C)C,,33.1 µM (active)
CCN(CC)C(=O)C(C)Oc1cccc2ccccc12 (stereo not given),,33 µM (active)
CC(C)Oc1cccc(NC(=O)c2ccccc2C(F)(F)F)c1,inactive,
N#CN=C1SCCN1Cc1ccc(Cl)nc1,inactive,
COP(=S)(OC)SCn1nnc2ccccc2c1=O,inactive,
COCC(=O)N(c1c(C)cccc1C)C(C)C(=O)OC (stereo not given),,20 µM (active)
O=c1n(Cl)c(=O)n(Cl)c(=O)n1Cl,inactive,
CCN(CC)c1nc(C)cc(OP(=S)(OC)OC)n1,inactive,
Cc1cc(C)nc(Nc2ccccc2)n1,inactive,
Cc1c(COC(=O)[C@@H]2[C@H](/C=C(\Cl)C(F)(F)F)C2(C)C)cccc1-c1ccccc1,,5.45 µM (active)

Compound,outcome,AC50
CCCN(CC)CC1COC2(CCC(C(C)(C)C)CC2)O1 (stereo not given),,0.0474 µM (active)
CCCCOCN(C(=O)CCl)c1c(CC)cccc1CC,inactive,
CCNP(=S)(OC)O/C(C)=C/C(=O)OC(C)C (stereo not given),inactive,
Cc1cnc(C2=NC(C)(C(C)C)C(=O)N2)c(C(=O)O)c1 (stereo not given),inactive,
O=C1C2CC=CCC2C(=O)N1SC(Cl)(Cl)Cl (stereo not given),inactive,
Nc1c(Cl)c(F)nc(OCC(=O)O)c1Cl,inactive,
CO/N=C(/C1=NOCCO1)c1ccccc1Oc1ncnc(Oc2ccccc2Cl)c1F,inactive,
CC1(C)C(C(=O)OC(C#N)c2cccc(Oc3ccccc3)c2)C1(C)C (stereo not given),inactive,
COC(=O)NS(=O)(=O)c1ccc(N)cc1,inactive,
N#Cc1c(Cl)cccc1Cl,inactive,
CCOc1cc(C(C)(C)C)ccc1C1COC(c2c(F)cccc2F)=N1 (stereo not given),,7.73 µM (active)
COC(=O)NC(=S)Nc1ccccc1NC(=S)NC(=O)OC,inactive,
Clc1cccc(C(Cl)(Cl)Cl)n1,inactive,
COP(=O)(OC)O/C(C)=C/C(=O)N(C)C,inactive,
O=C(Nc1ccccc1-c1ccc(Cl)cc1)c1cccnc1Cl,inactive,
COC(=O)N(C(=O)N1CO[C@@]2(C(=O)OC)Cc3cc(Cl)ccc3C2=N1)c1ccc(OC(F)(F)F)cc1,inactive,
O=C(O)c1c(Cl)ccc2cc(Cl)cnc12,inactive,
CCOC(=O)C(C)OC(=O)c1cc(Oc2ccc(C(F)(F)F)cc2Cl)ccc1[N+](=O)[O-] (stereo not given),,4.61 µM (active)
CCC(C)n1c(=O)[nH]c(C)c(Br)c1=O (stereo not given),inactive,
CS(=O)(=O)c1ccc(C(=O)C2C(=O)CCCC2=O)c([N+](=O)[O-])c1,inactive,
